Screen size: about 340,000 compounds; about 2,100 (0.62%) were called active. The list is a sample of the results. Results with a measured potency or affinity are listed apart. Unmarked numbers belong to inactive results.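 How the source made its calls: active means first-screen hits whose inhibition reached a set limit at any dose in the follow-up dose series; inconclusive means inhibition above the set first-screen limit but never retested; inactive means the rest.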
molecular target: Rac GTPase-activating protein 1 (Homo sapiens) (UniProt Q9H0H5); assay: MgcRacGAP GTPase-activating activity inhibitors, confirmation, biochemical, ADP Hunter fluorescence, primary and confirmatory (AID 624330); details: MgcRacGAP-stimulated Rac1 GTP hydrolysis, at 30 µM, hits give high values, GST-tagged Rac1 F28L mutant substrate;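 further: fluorescence reports GDP produced by GAP-driven GTP hydrolysis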
Sequence (Q9H0H5 whole entry, looked up): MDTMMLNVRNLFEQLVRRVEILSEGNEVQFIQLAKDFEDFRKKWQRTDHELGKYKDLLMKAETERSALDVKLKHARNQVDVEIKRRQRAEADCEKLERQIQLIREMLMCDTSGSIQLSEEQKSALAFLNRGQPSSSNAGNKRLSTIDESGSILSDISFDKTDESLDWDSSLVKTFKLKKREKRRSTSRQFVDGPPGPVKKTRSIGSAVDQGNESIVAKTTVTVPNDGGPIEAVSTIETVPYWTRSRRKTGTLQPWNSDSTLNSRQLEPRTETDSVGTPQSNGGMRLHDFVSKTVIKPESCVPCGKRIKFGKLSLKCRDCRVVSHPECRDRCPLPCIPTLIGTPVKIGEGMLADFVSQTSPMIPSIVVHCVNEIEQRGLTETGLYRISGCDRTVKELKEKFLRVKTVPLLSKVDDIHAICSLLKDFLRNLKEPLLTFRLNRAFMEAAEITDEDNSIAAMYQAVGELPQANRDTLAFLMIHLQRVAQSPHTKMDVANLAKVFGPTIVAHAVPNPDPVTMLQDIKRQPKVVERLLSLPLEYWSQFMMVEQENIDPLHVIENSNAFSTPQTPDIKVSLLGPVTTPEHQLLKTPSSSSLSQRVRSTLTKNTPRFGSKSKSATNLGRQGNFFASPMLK

| Structure (SMILES) | inhibition [%] |
| --- | --- |
| CC(C)C(O)(CC#CCN1CCCC1)c1ccccc1 (stereo not given) | 6.41 |
| CCn1cc(CN2CCC(C(=O)Nc3cccc(-c4cccc(OC)c4)c3)CC2)c(C)n1 | 4.15 |
| Cc1ccc(OCCOC(=O)Cn2nc(C)c([N+](=O)[O-])c2C)cc1 | 7.43 |
| Cc1cccc(C)c1OCC(O)CN1CCN(c2ccccc2)CC1 (stereo not given) | 4.36 |
| Cc1cccc(C(=O)Oc2ccc(/C=N/NC(=O)Cc3ccc([N+](=O)[O-])cc3)cc2)c1 | 1.03 |
| O=C(Oc1ccc(/C=N/n2cnnc2)cc1)c1cccc([N+](=O)[O-])c1 | 13.5 |
| CC1=NNC(=O)C1CC(=O)N/N=C/C(C)=C/c1ccccc1 (stereo not given) | 13.2 |
| Cn1c(=O)c2c(nc(CN3CCCCC3)n2CCc2ccccc2)n(C)c1=O | 18.6 |
| Cc1ccc(OCC(=O)N2CCN(S(=O)(=O)c3ccccc3[N+](=O)[O-])CC2)cc1 | 5.54 |
| COc1ccc(/C=N/NC(=O)CC(=O)NC2CCCCC2)cc1 | 6.51 |
| COC(=O)c1ccc(/C=N/NC(=O)CC(=O)NC2CCCCC2)cc1 | -3.55 |
| CN(NC(=O)Nc1ccc(Cl)cc1)c1ncc(C(F)(F)F)cc1Cl | 7.17 |
| COc1ccc(/C=N/NC(=O)CCCC(=O)NC2CCCCC2)cc1 | 2.54 |
| CCCOc1ccc(/C=N/NC(=O)C(C)Sc2ccccn2)cc1OCC (stereo not given) | 9.98 |
| Cc1ccc(/C=N/NC(=O)NN(C)c2ncc(C(F)(F)F)cc2Cl)cc1 | 4.41 |
| C=CCOc1ccc(/C=N/NC(=O)C(C)Sc2ccccn2)cc1OC (stereo not given) | 6.97 |
| COc1cc(/C=N/NC(=O)CCC(=O)NC2CCCCC2)ccc1C | 9.37 |
| CCS(=O)(=O)N1CCC(C(=O)Nc2cc(Cl)ccc2O)CC1 | 6.74 |
| Cn1cc(CN2CCCC(C(=O)c3nccn3C)C2)c(-c2cccc(Cl)c2)n1 (stereo not given) | 0.46 |
| COc1ccc(C)c2sc(N(CCCN(C)C)C(=O)CS(=O)(=O)c3ccc(F)cc3)nc12 | 2.17 |
| CCOC(=O)Cc1nnc(NC(=O)CSc2ccc(Cl)cc2)s1 | 0.78 |
| COc1ccc(C(=O)O/N=C(/c2ccccc2)c2ccncc2)cc1 | 4.95 |

| Structure (SMILES) | inhibition [%] |
| --- | --- |
| COc1ccc(C2C(=O)c3ccccc3C2=Nc2ccc(Br)cc2)cc1 (stereo not given) | 8.86 |
| CCC(C)[C@H](NC(=O)OC(C)(C)C)C(=O)N/N=C/c1ccc2cc(OC)ccc2n1 (stereo not given in full) | 7.33 |
| NS(=O)(=O)c1ccc(NC(=O)COC(=O)CCCN2C(=O)c3cccc4cccc(c34)C2=O)cc1 | 1.26 |
| Cc1cc(C(=O)Nc2ccc(F)cc2F)on1 | 9.92 |
| CCn1c(SCC(=O)NCc2ccc(F)cc2)nc2c(c1=O)SC(C)C2 (stereo not given) | 18 |
| COc1ccc(C=NNC(=O)CCCC(=O)NN=Cc2ccc(OC)c(O)c2)cc1O | 23 |
| CCOc1ccc(/C=N/NC(=O)C(OC)c2ccccc2)cc1 (stereo not given) | 3.79 |
| COc1cccc(/C=N/NC(=O)CSc2cccc3cccnc23)c1 | 5.24 |
| CCOc1cc(/C=N/NC(=O)C(=O)N/N=C/c2ccc(O)c(OCC)c2)ccc1O | 10.8 |
| O=C(CSc1cccc2cccnc12)N/N=C/c1cccc(O)c1 | 3.05 |
| Oc1ccc(/C=N/NC(=S)NC2CC3CCC2C3)cc1 (stereo not given) | 16.9 |
| C=CCOc1cccc(/C=N/NC(=O)C(OC)c2ccccc2)c1 (stereo not given) | 7.19 |
| COc1cccc(/C=N/NC(=S)NC2CC3CCC2C3)c1OC (stereo not given) | -1.35 |
| CCCCc1nnc(NC(=O)CN2C(=O)C3CCCCC3C2=O)s1 (stereo not given) | 6.64 |
| O=C(N/N=C\c1cn[nH]c1-c1ccccc1)c1ccc([N+](=O)[O-])cc1 | 9.27 |
| O=S(=O)(c1ccc(Cl)cc1)N1CCN(Cc2cccnc2)CC1 | 2.76 |
| Cc1c(C(=O)N2CCN(S(=O)(=O)c3ccccc3)CC2)oc2ccc(Br)cc12 | 2.23 |
| Cc1ccccc1SCC(=O)NCC(c1ccc(F)cc1)N1CCOCC1 (stereo not given) | 8.44 |
| N#CC1(NC(=O)CN2CCc3ccccc3C2)CCCC1 | -8.1 |
| C#CCN1C=CC(=O)[C@@H](OC(=O)Nc2ccc(C)cc2)[C@H]1c1ccccc1Br | -0.32 |
| O=C(O)C1C2C=CC(C2)C1C(=O)NC1CCS(=O)(=O)C1 (stereo not given) | 10.3 |
| O=C(NNC(=O)c1cccc(C(F)(F)F)c1)c1ccncc1 | 8.11 |

| Structure (SMILES) | inhibition [%] |
| --- | --- |
| Cc1cc(SCC(=O)Nc2ccc(O)cc2)n2ncc(-c3ccccc3)c2n1 | 4.14 |
| CC1(C)N=C(SCC(=O)Nc2ccc(Cl)cc2)C(c2ccc(Cl)cc2)=N1 | 2.66 |
| COc1cc(C(=O)NNC(=O)c2cc(=O)[nH]c3ccccc23)cc(OC)c1OC | 5.5 |
| CCOc1ccc(/C=N/NC(=O)Nc2ccccc2)cc1 | 10.7 |
| COc1cc(/C=N/NC(=O)Nc2ccccc2)ccc1OC(C)=O | 13.7 |
| CCN(CC)S(=O)(=O)c1ccc(OC)c(NC(=O)c2cn(CC)c3nc(C)ccc3c2=O)c1 | 7.32 |
| CCOC(=O)COc1cccc2c(=O)n(CC(N)=O)ccc12 | 3.81 |
| COc1ccc(C=C2NC(=S)NC2=O)cc1 | 14.2 |
| CCOc1ccc(/C=C2\NC(=S)NC2=O)cc1 | -0.61 |
| COC(=O)Cc1ccc(NC(C)=O)cc1 | 3.66 |
| CC(=O)Nc1ccc(OC(=O)c2ccc(Cl)cc2)cc1 | -3.42 |
| CCOC(=O)/C(=C/Nc1ccc(F)c(F)c1)[N+](=O)[O-] | -8.37 |
| Cc1cc(C)c2[nH]c(=O)c(C(c3nnnn3C(C)(C)C)N3CCN(C(=O)c4ccco4)CC3)cc2c1 (stereo not given) | 1.84 |
| CC(=O)c1ccc(N=Nc2ccc(N)cc2)cc1 | 0.6 |
| Nc1ccc(-c2cnc(-c3ccc(N)cc3)nc2)cc1 | 9.16 |
| Cc1cc(N(C)C)ccc1N=Nc1ccc2ncccc2c1 | 3.61 |
| Nc1ccc(SC(F)(F)F)cc1 | -3.64 |
| Nc1ccc(Sc2ccc([N+](=O)[O-])cc2)cc1 | 7.67 |
| Nc1ccc(CCc2ccc(N)cc2)cc1 | 13.9 |
| CN(C)c1ccc(N=Nc2ccccc2Br)cc1 | 8.09 |
| Nc1ccc(-c2nnc(-c3ccc(N)cc3)o2)cc1 | 12.9 |
